Measurements reported in PubChem BioAssay AID1159580 (chemical genetic matrix, 2015).
Where “and” joins values, the source holds several entries; their conditions need not be identical. Identical values can stand only once. The whole screen tested about 5,500 compounds, of which about 2,000 (36%) were called active. Roughly 18% stayed inconclusive and do not appear here. Cut-off read from the data, not from the text of the source: active = normalized growth mostly below about 0.91 (no sharp cut-off); inconclusive = no clear call, values can overlap the other calls; inactive = mostly above about 0.92. The list shows a part of the results.

Assay: chemical genetic growth profiling, strain panel (AID 1159580);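 note: tested at 20 µM; growth read once vehicle control cultures reached saturation at 30 °C; 1 = growth at the plate median or of vehicle wells; lower values mean less growth of the strain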
Details: S. cerevisiae deletion strains, growth OD

Measured: normalized growth

O=c1oc2ccccc2c(O)c1Cc1c(O)c2ccccc2oc1=O
inactive: locus YAL013W, strain DEP1, active compounds read low 1.01 | locus YAL021C, strain ccr4, active compounds read low 0.977 | locus YAL026C, strain drs2, active compounds read low 1.03 | locus YAL030W, strain snc1, active compounds read low 1.02 | locus YBL061C, strain skt5, active compounds read low 1.02 | locus YBR009C, strain hhf1, active compounds read low 1.01 | locus YBR021W, strain FUR4, active compounds read low 1.01 | locus YBR023C, strain chs3, active compounds read low 1.01 | locus YBR171W, strain sec66, active compounds read low 1.01 | locus YBR229C, strain ROT2, active compounds read low 0.998 | locus YBR231C, strain swc5, active compounds read low 1.02 | locus YBR279W, strain paf1, active compounds read low 1 | locus YCL011C, strain gbp2, active compounds read low 1.02 | locus YCL016C, strain dcc1, active compounds read low 1 | locus YCL029C, strain bik1, active compounds read low 0.968 | locus YCL069W, strain vba3, active compounds read low 1.02 | locus YCR088W, strain abp1, active compounds read low 1.02 | locus YDL005C, strain med2, active compounds read low 1.04 | locus YDL035C, strain GPR1, active compounds read low 1.04 | locus YDL040C, strain nat1, active compounds read low 1.03 | locus YDL074C, strain BRE1, active compounds read low 1.02 | locus YDL101C, strain DUN1, active compounds read low 1.01 | locus YDL185W, strain tfp1, active compounds read low 0.962 | locus YDL192W, strain arf1, active compounds read low 0.962 | locus YDR001C, strain nth1, active compounds read low 1 | locus YDR069C, strain doa4, active compounds read low 0.994 | locus YDR101C, strain arx1, active compounds read low 0.984 | locus YDR137W, strain rgp1, active compounds read low 1.03 | locus YDR159W, strain sac3, active compounds read low 0.936 | locus YDR162C, strain NBP2, active compounds read low 1.01 | locus YDR195W, strain ref2 1.01 | locus YDR297W, strain sur2, active compounds read low 1.01 | locus YDR318W, strain mcm21, active compounds read low 0.979 | locus YDR334W, strain swr1, active compounds read low 1.04 | locus YDR335W, strain msn5, active compounds read low 1.02 | locus YDR388W, active compounds read low 0.959 | locus YDR392W, strain spt3, active compounds read low 0.919 | locus YDR502C, strain sam2, active compounds read low 0.982 | locus YEL003W, strain gim4, active compounds read low 1.02 | locus YEL037C, strain rad23, active compounds read low 1.03 | locus YEL061C, strain CIN8 (second series), active compounds read low 1.03 | locus YEL061C, strain CIN8, active compounds read low 0.993 | locus YER015W, strain faa2, active compounds read low 1.01 | locus YER016W, strain bim1, active compounds read low 1.01 | locus YER110C, active compounds read low 0.96 | locus YER111C, strain swi4, active compounds read low 1.01 | locus YER155C, strain BEM2 (second series), active compounds read low 1.02 | locus YER155C, strain BEM2, active compounds read low 0.984 | locus YER167W, strain BCK2, active compounds read low 1.01 | locus YFR010W, strain ubp6, active compounds read low 1.02 | locus YGL078C, strain dbp3, active compounds read low 0.952 | locus YGL086W, strain mad1, active compounds read low 0.996 | locus YGL167C, strain pmr1, active compounds read low 1.01 | locus YGL173C, strain kem1, active compounds read low 1.01 | locus YGL227W, strain vid30, active compounds read low 1 | locus YGL240W, strain doc1, active compounds read low 0.984 | locus YGL248W, strain PDE1, active compounds read low 1.01 | locus YGL253W, strain hxk2, active compounds read low 1.02 | locus YGR078C, strain PAC10, active compounds read low 1.01 | locus YGR135W, strain pre9, active compounds read low 0.959 | locus YGR229C, strain SMI1, active compounds read low 1.02 | locus YGR252W, strain gcn5, active compounds read low 0.95 | locus YHR013C, strain ard1, active compounds read low 1 | locus YHR027C, strain rpn1, active compounds read low 1.01 | locus YHR030C, strain SLT2, active compounds read low 0.993 and 0.907 | locus YHR079C, strain IRE1 (second series), active compounds read low 0.963 | locus YHR079C, strain IRE1, active compounds read low 0.917 | locus YHR094C, strain hxt1, active compounds read low 0.96 | locus YHR129C, strain ARP1, active compounds read low 0.991 | locus YHR142W, strain chs7, active compounds read low 1.08 | locus YHR200W, strain rpn10, active compounds read low 0.98 | locus YIL066C, strain RNR3, active compounds read low 1 | locus YIL073C, strain SPO22, active compounds read low 0.979 | locus YIL125W, strain kgd1, active compounds read low 0.959 | locus YIR030C, strain dcg1, active compounds read low 0.96 | locus YJL092W, strain hpr5, active compounds read low 1.01 | locus YJL095W, strain BCK1 (second series), active compounds read low 1.01 | locus YJL095W, strain BCK1, active compounds read low 0.989 and 0.898 | locus YJL115W, strain asf1, active compounds read low 1.01 | locus YJL129C, strain trk1, active compounds read low 1 | locus YJL134W, strain LCB3, active compounds read low 0.987 | locus YJL154C, strain vps35, active compounds read low 1.02 | locus YJL164C, strain tpk1, active compounds read low 1.03 | locus YJL166W, strain qcr8, active compounds read low 0.995 | locus YJL168C, strain set2, active compounds read low 0.953 | locus YJL187C, strain SWE1 (second series), active compounds read low 1 | locus YJL187C, strain SWE1, active compounds read low 0.991 | locus YJR043C, strain POL32, active compounds read low 1.02
